Laboratory results from PubChem BioAssay (Tox21).
Inconclusive results are not listed. The source made the active and inactive calls. Unless noted, calls follow the shape of the dose curve; as a rule, active = well fitted curve in the direction sought with a large enough effect in the repeat runs; inconclusive = weak or mixed curves; inactive = no such curve, though single readings can be large; an effect the other way counts as inactive or inconclusive.

How the values were obtained:
[1] = qHTS assay to identify small molecule agonists of the vitamin D receptor (VDR) signaling pathway - cell viability counter screen (AID 743224); also: % is scaled to controls: 0 for no effect and ±100 for the full control effect; nearly all actives have a fitted effect of over 50% in size
How it was run: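 Cells: VDR-bla, 2,000/well, settled 4 h. Treatment: compounds in DMSO, 16 h, 37C/5% CO2. Readout: CellTiter-Glo luminescence after 30 min RT.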

[2] = qHTS assay to identify small molecule antagonists of the vitamin D receptor (VDR) signaling pathway - cell viability counter screen (AID 743225); also: % is scaled to controls: 0 for no effect and ±100 for the full control effect; nearly all actives have a fitted effect of over 50% in size
How it was run: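 Cytotoxicity toward the VDR-bla HEK 293T line was scored by ATP-based CellTiter-Glo luminescence, read in the wells already used for the beta-lactamase readout after 16 h compound treatment under 3 nM 1-alpha,25-dihydroxyvitamin D3 stimulation.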

[3] = qHTS assay to identify small molecule agonists of the NFkB signaling pathway (AID 1159509; active = well fitted curve in the direction sought with a large enough effect in the signal ratio in the repeat runs, not every such curve was filed as active; the % refers to the signal ratio; also: % is scaled to controls: 0 for no effect and ±100 for the full control effect)
How it was run: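 Readout: FRET fluorescence, 405 nm excitation, 460/530 nm emission; beta-lactamase expression disrupts FRET. Cells: ME-180 stably carrying NF-kB-driven bla reporter. Compound exposure 5 hr, 37 C, 5% CO2.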

[4] = qHTS assay to identify small molecule agonists of the NFkB signaling pathway - cell viability counter screen (AID 1159515; calls by dose curve; also: % is scaled to controls: 0 for no effect and ±100 for the full control effect; nearly all actives have a fitted effect of over 55% in size)
How it was run: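 Cells are seeded (2,000 NFkB-bla ME-180 per well), rested overnight, and dosed with DMSO-dissolved compounds for 5 hr at 37 C. Viability is then read by CellTiter-Glo luminescence after 30 min at room temperature.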

[5] = qHTS assay to identify small molecule agonists of the endoplasmic reticulum stress response signaling pathway (AID 1159516; active = well fitted activation curve with a large enough effect in the signal ratio in the repeat runs, not every such curve was filed as active; the % refers to the signal ratio; also: % is scaled to controls: 0 for no effect and ±100 for the full control effect)
How it was run: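 Cells are seeded at 1,500 per well and incubated overnight. Compounds in DMSO are added for 5 hr at 37 C, then beta-lactamase FRET substrate for 2 hr at room temperature, and fluorescence at 460 and 530 nm is measured.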

[6] = qHTS assay to identify small molecule agonists of the endoplasmic reticulum stress response signaling pathway - cell viability counter screen (AID 1159517; calls by dose curve;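 also: HeLa cells carrying an ER stress response element beta-lactamase reporter; % is scaled to controls: 0 for no effect and ±100 for the full control effect; nearly all actives have a fitted effect of over 50% in size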)
How it was run: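 Cytotoxicity of test compounds toward ESRE-bla HeLa cells was assessed after 5 hr exposure. The luminescent CellTiter-Glo signal was measured 30 min after reagent addition.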

[7] = qHTS assay to identify small molecule antagonists of the retinoid-related orphan receptor gamma (ROR-gamma) signaling pathway - cell viability counter screen (AID 1159520); also: % is scaled to controls: 0 for no effect and ±100 for the full control effect; nearly all actives have a fitted effect of over 50% in size
How it was run: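 Tet-on ROR gamma CHO cells (1,000/well) were plated 4 hr, given compounds in DMSO for 2 hr at 37 C, then induced with 1 uM final doxycycline for 16 hr. Viability was read as ATP by CellTiter-Glo luminescence after 30 min.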

[8] = target: Nuclear receptor ROR-gamma (Homo sapiens) (UniProt P51449); assay: qHTS assay to identify small molecule antagonists of the retinoid-related orphan receptor gamma (ROR-gamma) signaling pathway (AID 1159521)
How it was run: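 Readout: ONE-Glo luciferase luminescence, 30 min at room temperature. System: Tet-on RORγ CHO, RORE-LUC. Sequence: compound 2 h, doxycycline 1 uM final, 16 h at 37 C.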

[9] = qHTS assay to identify small molecule agonists of the AP-1 signaling pathway - cell viability counter screen (AID 1159525; calls by dose curve; also: nearly all actives have a fitted effect of over 55% in size)
How it was run: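 Each titration point was normalised to DMSO and tetra n-octyl ammonium bromide controls. The read was Cell Titer Glo luminescence after 30 min at RT, following 5 h compound exposure of ME-180 AP-1-bla cells at 37 °C.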

[10] = qHTS assay to identify small molecule agonists of the AP-1 signaling pathway (AID 1159526; calls by dose curve; also: % is scaled to controls: 0 for no effect and ±100 for the full control effect)
[11] = target: Retinoic acid receptor RXR-alpha (Homo sapiens) (UniProt P19793); assay: qHTS assay to identify small molecule agonists of the RXR signaling pathway (AID 1159527; calls by dose curve; also: % is scaled to controls: 0 for no effect and ±100 for the full control effect; nearly all actives have a fitted effect of over 35% in size)
Sequence of Retinoic acid receptor RXR-alpha (Homo sapiens) (P19793 whole entry, looked up): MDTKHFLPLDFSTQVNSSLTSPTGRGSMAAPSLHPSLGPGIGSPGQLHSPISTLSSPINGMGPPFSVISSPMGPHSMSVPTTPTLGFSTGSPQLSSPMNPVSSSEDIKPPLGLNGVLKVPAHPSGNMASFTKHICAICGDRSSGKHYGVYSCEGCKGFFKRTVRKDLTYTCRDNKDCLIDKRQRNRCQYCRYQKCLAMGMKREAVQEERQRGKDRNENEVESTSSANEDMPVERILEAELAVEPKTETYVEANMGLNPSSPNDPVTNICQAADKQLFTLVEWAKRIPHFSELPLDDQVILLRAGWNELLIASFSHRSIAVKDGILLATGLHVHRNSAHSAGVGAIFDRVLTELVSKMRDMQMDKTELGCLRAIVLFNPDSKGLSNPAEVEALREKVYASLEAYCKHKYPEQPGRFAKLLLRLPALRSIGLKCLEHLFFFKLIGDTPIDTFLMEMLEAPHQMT
How it was run: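 Reporter activation is measured as beta-lactamase activity via FRET substrate cleavage (emission 460/530 nm) in HEK 293T cells expressing an RXR-alpha-driven bla construct, following 16 hr compound exposure at 37 C.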

[12] = qHTS assay to identify small molecule agonists of the RXR signaling pathway - cell viability counter screen (AID 1159529)
How it was run: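 Tox21 10K compounds were tested for cytotoxicity against GeneBLAzer RXR-alpha HEK 293T cells grown in 2% charcoal-stripped FBS. Exposure lasted 16 hr at 37 C, 5% CO2; viability read by CellTiter-Glo luminescence.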

[13] = qHTS assay to identify small molecule antagonists of the retinoid acid receptor (RAR) signaling pathway - cell viability counter screen (AID 1159551); also: % is scaled to controls: 0 for no effect and ±100 for the full control effect; nearly all actives have a fitted effect of over 35% in size
How it was run: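 Cells (C3RL4) are plated, incubated overnight, dosed with compound in DMSO, then given retinol at 1 uM final. After 6 h at 37 C, CellTiter-Glo is added and luminescence read following 30 min at room temperature.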

[14] = qHTS assay to identify small molecule antagonists of the retinoic acid receptor (RAR) signaling pathway (AID 1159552)
How it was run: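 Overnight-plated C3RL4 reporter cells get compound, then retinol to 1 uM final; plates sit 6 hr at 37 C, 5% CO2. A luciferase reagent is added and light output recorded after 30 min at room temperature.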

[15] = qHTS assay to identify small molecule agonists of the retinoic acid receptor (RAR) signaling pathway (AID 1159553); settings: C3RL4 RARE luciferase reporter, agonist, 6 h; activation: at 73.3 µM (top of the series); also: % is scaled to controls: 0 for no effect and ±100 for the full control effect
How it was run: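 Seed C3RL4 reporter cells at 1,000 per well and incubate overnight at 37 C. Add compounds in DMSO, incubate 6 hr. Add luciferase reagent, wait 30 min at room temperature, read luminescence.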

[16] = qHTS assay to identify small molecule antagonists of the estrogen related receptor (ERR) signaling pathway from Tox21 library - cell viability counter screen (AID 1224834); also: % is scaled to controls: 0 for no effect and ±100 for the full control effect; nearly all actives have a fitted effect of over 30% in size
How it was run: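 ERR cells, 2,000/well; 6 h settle at 37 C/5% CO2; pin-tool compound transfer in DMSO; 17.5 h at 37 C; CellTiter-Fluor, 30 min; fluorescence intensity.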

[17] = target: Luciferin 4-monooxygenase (Photinus pyralis) (UniProt P08659); assay: qHTS assay to identify small molecule inhibitors of firefly luciferase (AID 1224835); also: % is scaled to controls: 0 for no effect and ±100 for the full control effect; nearly all actives have a fitted effect of over 25% in size
Sequence of Luciferin 4-monooxygenase (Photinus pyralis) (P08659 whole entry, looked up): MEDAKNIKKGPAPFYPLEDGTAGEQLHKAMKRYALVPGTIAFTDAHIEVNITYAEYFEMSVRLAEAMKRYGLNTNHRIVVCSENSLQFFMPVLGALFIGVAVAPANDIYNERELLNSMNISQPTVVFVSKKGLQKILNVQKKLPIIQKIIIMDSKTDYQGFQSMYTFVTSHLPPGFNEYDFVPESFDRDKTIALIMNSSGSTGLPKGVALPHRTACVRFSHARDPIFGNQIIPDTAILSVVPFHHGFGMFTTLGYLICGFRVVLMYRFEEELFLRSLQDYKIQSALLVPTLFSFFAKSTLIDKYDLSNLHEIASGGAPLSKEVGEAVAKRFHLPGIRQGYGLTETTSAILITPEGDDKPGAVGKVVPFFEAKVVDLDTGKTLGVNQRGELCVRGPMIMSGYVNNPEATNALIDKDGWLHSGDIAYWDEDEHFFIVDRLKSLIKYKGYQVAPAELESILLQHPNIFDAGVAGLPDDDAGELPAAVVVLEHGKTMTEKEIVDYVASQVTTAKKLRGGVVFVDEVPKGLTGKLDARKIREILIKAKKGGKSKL
How it was run: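 Quantitative HTS format; KM concentrations of both substrates. Purified P. pyralis FLuc activity quantified from luminescence images.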

[18] = qHTS assay to identify small molecule agonists of the constitutive androstane receptor (CAR) signaling pathway - cell viability counter screen (AID 1224836); also: % is scaled to controls: 0 for no effect and ±100 for the full control effect; nearly all actives have a fitted effect of over 45% in size
How it was run: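 Fluorescence from CellTiter-Fluor indicates live cells after 23 h exposure. The human hepatoma line expresses hCAR and a CYP2B6-2.2kb reporter. Incubation medium contains 0.75 uM PK11195 (final).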

[19] = qHTS assay to identify small molecule antagonists of the constitutive androstane receptor (CAR) signaling pathway - cell viability counter screen (AID 1224837); also: % is scaled to controls: 0 for no effect and ±100 for the full control effect; nearly all actives have a fitted effect of over 45% in size
How it was run: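 Viability was measured with CellTiter-Fluor in a HepG2 line carrying stably transfected hCAR and a CYP2B6-2.2kb construct. Cells were exposed for 23 hr at 37 C to 15 compound concentrations with 50 nM CITCO as agonist.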

[20] = target: Nuclear receptor subfamily 1 group I member 3 (Homo sapiens) (UniProt Q14994); assay: qHTS assay to identify small molecule antagonists of the constitutive androstane receptor (CAR) signaling pathway (AID 1224838);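 also: HepG2 cells stably expressing hCAR with CYP2B6 luciferase reporter stimulated by CITCO; % is scaled to controls: 0 for no effect and ±100 for the full control effect; nearly all actives have a fitted effect of over 40% in size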
Sequence of Nuclear receptor subfamily 1 group I member 3 (Homo sapiens) (Q14994 whole entry, looked up): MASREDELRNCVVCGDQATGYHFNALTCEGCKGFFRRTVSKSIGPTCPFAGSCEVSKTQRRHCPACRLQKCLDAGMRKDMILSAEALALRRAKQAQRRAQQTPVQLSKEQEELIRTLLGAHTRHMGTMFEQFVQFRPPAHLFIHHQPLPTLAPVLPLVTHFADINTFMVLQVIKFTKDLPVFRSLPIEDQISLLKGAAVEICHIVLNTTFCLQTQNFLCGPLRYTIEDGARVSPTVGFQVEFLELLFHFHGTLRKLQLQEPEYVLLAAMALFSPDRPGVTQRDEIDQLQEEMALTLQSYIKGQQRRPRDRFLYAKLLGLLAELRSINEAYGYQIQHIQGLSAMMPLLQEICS
How it was run: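 Antagonist mode used CITCO at a final 50 nM to activate CAR in human hepatoma HepG2 cells carrying stable hCAR and a 2.2 kb CYP2B6 promoter-luciferase construct. Compounds were tested at 15 concentrations over 24 h, with luminescence as the end point.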

CCCCCCCCCCCCCCCCI
inactive: outcome [1] | outcome [2] | outcome [3] | outcome [4] | outcome [5] | outcome [6] | activity, negative = cytotoxicity [7] -0.188% [at 19 µM] | activity change, negative = inhibition [8] 2.8% [at 19 µM] | viability change, negative = cytotoxic [9] -11.4% [at 15.8 µM] | activation [10] -9.43% [at 15.8 µM] | activation [11] 7.13% [at 15.8 µM] | activity change, negative = cytotoxicity [12] 14.9% [at 15.8 µM] | activity change, negative = cytotoxicity [13] -0.67% [at 19 µM] | activity, negative = inhibition [14] -6.93% [at 19 µM] | Potency [15] | viability change, negative = cytotoxic [16] 1.65% [at 19 µM] | activity change, negative = inhibition [17] 0.965% [at 23.6 µM] | viability change, negative = cytotoxic [18] -8.08% [at 19 µM] | activity change, negative = cytotoxicity [19] -13% [at 19 µM]

O=C(O)/C=C/c1ccccc1
inactive: outcome [1] | outcome [2] | outcome [3] | outcome [4] | outcome [5] | outcome [6] | outcome [7] | outcome [8] | outcome [9] | outcome [10] | Potency [11] | outcome [12] | outcome [13] | Potency [14] | Potency [15] | Potency [16] | Potency [17] | outcome [18] | Potency [19]

CCCCCN(CCCOC)C(=O)C(CCC(=O)O)NC(=O)c1ccc(Cl)c(Cl)c1 (configuration not stated)
inactive: outcome [1] | outcome [2] | outcome [3] | outcome [4] | outcome [5] | outcome [6] | outcome [7] | outcome [8] | outcome [9] | outcome [10] | Potency [11] | outcome [12] | outcome [13] | Potency [14] | Potency [15] | Potency [16] | Potency [17] | outcome [18] | Potency [19]

Oc1ccccc1Cc1ccccc1O
inactive: outcome [2] | outcome [3] | outcome [4] | outcome [5] | outcome [6] | outcome [7] | outcome [8] | outcome [9] | outcome [10] | Potency [11] | outcome [12] | outcome [13] | Potency [14] | Potency [15] | Potency [16] | Potency [17] | outcome [18] | Potency [19] | Potency [20]

CCCOCCOCCOCCO
inactive: outcome [1] | outcome [2] | outcome [3] | outcome [4] | outcome [5] | outcome [6] | outcome [7] | outcome [8] | outcome [9] | outcome [10] | Potency [11] | outcome [12] | outcome [13] | Potency [14] | Potency [15] | Potency [16] | Potency [17] | outcome [18] | Potency [19]

C=CCOCC(CO)(COCC=C)COCC=C
inactive: outcome [1] | outcome [2] | outcome [3] | outcome [4] | outcome [5] | outcome [6] | outcome [7] | outcome [8] | outcome [9] | outcome [10] | Potency [11] | outcome [12] | outcome [13] | Potency [14] | Potency [15] | Potency [16] | Potency [17] | outcome [18] | Potency [19] | Potency [20]

CCCCC/C=C/CC(=O)OC
inactive: outcome [1] | outcome [2] | outcome [3] | outcome [4] | outcome [5] | outcome [6] | outcome [7] | outcome [8] | outcome [9] | outcome [10] | Potency [11] | outcome [12] | outcome [13] | Potency [14] | Potency [15] | Potency [16] | Potency [17] | outcome [18] | Potency [19]

O=C(COCCOCCOCC(=O)Nc1c(I)cc(I)c(C(=O)O)c1I)Nc1c(I)cc(I)c(C(=O)O)c1I
inactive: outcome [1] | outcome [2] | outcome [3] | outcome [4] | outcome [5] | outcome [6] | outcome [7] | outcome [8] | outcome [9] | outcome [10] | Potency [11] | outcome [12] | outcome [13] | Potency [14] | Potency [15] | Potency [16] | Potency [17] | outcome [18]
